# From paper PMC11006913
# Assays:
# Experiment in all cases: PBM; 200 nM protein, PBS
# Details in all cases: dsDNA, one strand shown
# ALX1 [1] = target: ALX1 (Homo sapiens, UniProt Q15699 118-204, L144V)
# ALX1 [2] = target: ALX1 (Homo sapiens, UniProt Q15699 118-204, L144R)
# ALX1 [3] = target: ALX1 (Homo sapiens, UniProt Q15699 118-204)
# NKX3-2 [4] = target: NKX3-2 (Homo sapiens, UniProt P78367 192-278, P234S)
# NKX3-2 [5] = target: NKX3-2 (Homo sapiens, UniProt P78367 192-278)
# HOXC10 [6] = target: HOXC10 (Homo sapiens, UniProt Q9NYD6 254-340)
# HOXC10 [7] = target: HOXC10 (Homo sapiens, UniProt Q9NYD6 254-340, K271E)
# HOXC10 (Homo sapiens, UniProt Q9NYD6 254-340, K271E), sequence (Q9NYD6 254-340 K271E): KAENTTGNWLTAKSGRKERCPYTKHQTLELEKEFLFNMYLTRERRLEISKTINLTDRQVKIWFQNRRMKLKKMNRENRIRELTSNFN
# ALX1 (Homo sapiens, UniProt Q15699 118-204), sequence (Q15699 118-204): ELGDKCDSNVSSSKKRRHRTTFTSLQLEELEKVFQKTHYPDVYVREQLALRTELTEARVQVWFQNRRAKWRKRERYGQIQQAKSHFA
# NKX3-2 (Homo sapiens, UniProt P78367 192-278, P234S), sequence (P78367 192-278 P234S): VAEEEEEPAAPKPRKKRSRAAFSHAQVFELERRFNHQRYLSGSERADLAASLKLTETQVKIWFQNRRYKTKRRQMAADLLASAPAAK
# NKX3-2 (Homo sapiens, UniProt P78367 192-278), sequence (P78367 192-278): as the sequence (P78367 192-278 P234S) above, with S43P counted along it
# ALX1 (Homo sapiens, UniProt Q15699 118-204, L144R), sequence (Q15699 118-204 L144R): as the sequence (Q15699 118-204) above, with L27R counted along it
# HOXC10 (Homo sapiens, UniProt Q9NYD6 254-340), sequence (Q9NYD6 254-340): as the sequence (Q9NYD6 254-340 K271E) above, with E18K counted along it
# ALX1 (Homo sapiens, UniProt Q15699 118-204, L144V), sequence (Q15699 118-204 L144V): as the sequence (Q15699 118-204) above, with L27V counted along it
sequence,measurement,setting,value
CAGGCCCG,binding signal,ALX1 [1],"6.27 upbm affinity estimate (log intensity, higher = more binding, comparable within an allelic series)"
same,binding signal,ALX1 [2],"6.24 upbm affinity estimate (log intensity, higher = more binding, comparable within an allelic series)"
same,binding signal,ALX1 [3],"6.21 upbm affinity estimate (log intensity, higher = more binding, comparable within an allelic series)"
CCCTAGGG,binding signal,NKX3-2 [4],"10.6 upbm affinity estimate (log intensity, higher = more binding, comparable within an allelic series)"
same,binding signal,NKX3-2 [5],"10.5 upbm affinity estimate (log intensity, higher = more binding, comparable within an allelic series)"
CAGCGCCG,binding signal,HOXC10 [6],"9.95 upbm affinity estimate (log intensity, higher = more binding, comparable within an allelic series)"
same,binding signal,HOXC10 [7],"9.93 upbm affinity estimate (log intensity, higher = more binding, comparable within an allelic series)"
